Measurements: PubChem BioAssay (EPA / NIEHS)
Where “and” joins values, the source holds several entries; their conditions need not be identical. Identical values can stand only once. Results filed as inconclusive are left out. Where a structure was tested more than once in an assay, its records may differ in their call. Calls of active or inactive are those of the source. How the source made its calls: active means hit-call score of the fitted dose curve at least 0.9, where 1 is the maximum; inconclusive means response in the unintended direction; inactive means score below 0.9.

Assays:
[1] = TOX21_p53_BLA_p2_viability: Viability Assessment in the Tox21 HCT-116 p53 Agonism Beta-lactamase Assay, Phase 2 (AID 2283591);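 further: actives lower the ATP signal meaning cytotoxicity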
Method in brief: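 HCT116 p53-bla cells, 4000/well, dosed after 5 h plating (217-fold dilution of DMSO stocks) and incubated 16 h at 37C. Viability taken as cellular ATP by CellTiter-Glo luminescence after 30 min RT; signal loss marks cytotoxicity.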

[2] = biological target: Cellular tumor antigen p53 (Homo sapiens) (UniProt P04637); test: TOX21_p53_BLA_p2_ratio: Tox21 HCT-116 p53 Agonism Beta-lactamase Assay, Ratio, Phase 2 (AID 2283592)
Method in brief: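 First, HCT116 reporter cells settle for 5 h at 37C. Next, DMSO compound solutions are pinned in (217-fold dilution) and left 16 h. Finally, CCF4-AM substrate is loaded 2 h at room temperature and the 460/530 nm ratio read.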

[3] = TOX21_p53_BLA_p3_viability: Viability Assessment in the Tox21 HCT-116 p53 Agonism Beta-lactamase Assay, Phase 3 (AID 2283593);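 further: cells exposed to compound for 16 h before reading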
Method in brief: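 HCT116 cells, 4000/well, dosed 5 h after plating by pin transfer (217-fold dilution from DMSO stock) and incubated 16 h at 37C, 5% CO2. Viability read as ATP luminescence with CellTiter-Glo after 30 min at room temperature.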

[4] = biological target: Cellular tumor antigen p53 (Homo sapiens) (UniProt P04637); test: TOX21_p53_BLA_p3_ratio: Tox21 HCT-116 p53 Agonism Beta-lactamase Assay, Ratio, Phase 3 (AID 2283596)
Method in brief: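 Cells were seeded at 4000/well, rested 5 h at 37C, then dosed with DMSO compound solutions (217-fold dilution) for 16 h. CCF4-AM substrate was loaded for 2 h at room temperature, and the 460/530 nm emission ratio was fitted for gain of signal versus DMSO.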

[5] = TOX21_p53_BLA_p4_viability: Viability Assessment in the Tox21 HCT-116 p53 Agonism Beta-lactamase Assay, Phase 4 (AID 2283597);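 further: hits lower the luminescence signal meaning cytotoxicity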
Method in brief: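 4000 HCT116 cells per well; 5 h attachment; compounds from DMSO, 217-fold dilution; 16 h at 37C. Then CCF4-AM, 2 h RT, followed by CellTiter-Glo, 30 min RT, luminescence. Decrease = cytotoxicity.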

[6] = biological target: Cellular tumor antigen p53 (Homo sapiens) (UniProt P04637); test: TOX21_p53_BLA_p5_ratio: Tox21 HCT-116 p53 Agonism Beta-lactamase Assay, Ratio, Phase 5 (AID 2283599)
Method in brief: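 HCT-116 p53-bla cells (4000/well) plated 5 h, dosed with compound (217-fold DMSO dilution) for 16 h at 37 C; CCF4-AM substrate 2 h at room temperature. Activity is the 460/530 nm emission ratio (405 nm excitation), fitted in gain-of-signal direction versus DMSO.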

[7] = TOX21_p53_BLA_p5_viability: Viability Assessment in the Tox21 HCT-116 p53 Agonism Beta-lactamase Assay, Phase 5 (AID 2283600)
Method in brief: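 Decreased CellTiter-Glo luminescence denotes lost viability. Exposure: 16 h at 37C, 5% CO2, with compounds from DMSO stocks diluted 217-fold in wells of 4000 cells.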

[8] = biological target: Cellular tumor antigen p53 (Homo sapiens) (UniProt P04637); test: TOX21_p53_BLA_p4_ratio: Tox21 HCT-116 p53 Agonism Beta-lactamase Assay, Ratio, Phase 4 (AID 2283601)
Method in brief: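 HCT-116 p53 beta-lactamase reporter cells (4000/well) preincubated 5 h, then compound (217-fold dilution of DMSO stock) for 16 h at 37C. CCF4-AM substrate added 2 h at room temperature; 460/530 nm emission ratio fitted upward versus DMSO.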

[9] = ATG_XTT_Cytotoxicity: Cytotoxicity Assessment in the Attagene TRANS-FACTORIAL HepG2 Assay (AID 2283584)
Method in brief: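 HepG2 cells transiently transfected with GAL4-UAS multiple reporter units, dosed 24 h; cytotoxicity read by XTT as loss of signal versus DMSO baseline.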

Measured: AC50

Cellular tumor antigen p53 (Homo sapiens), sequence (P04637 whole entry, looked up): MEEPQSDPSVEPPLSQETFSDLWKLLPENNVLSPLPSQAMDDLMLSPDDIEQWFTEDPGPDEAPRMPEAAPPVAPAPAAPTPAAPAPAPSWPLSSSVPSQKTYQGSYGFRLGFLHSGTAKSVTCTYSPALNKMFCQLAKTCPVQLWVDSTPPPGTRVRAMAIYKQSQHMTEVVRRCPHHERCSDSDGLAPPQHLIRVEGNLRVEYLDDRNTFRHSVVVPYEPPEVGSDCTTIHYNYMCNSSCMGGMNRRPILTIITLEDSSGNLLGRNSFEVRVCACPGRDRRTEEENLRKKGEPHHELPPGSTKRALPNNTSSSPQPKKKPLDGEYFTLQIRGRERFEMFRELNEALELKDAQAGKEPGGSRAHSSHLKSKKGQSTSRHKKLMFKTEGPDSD

O=Nc1ccc(Nc2ccccc2)cc1
inactive: [1] | [3] | [7]
active: [2] 46 µM and 46.3 µM | [3] 67 µM | [4] 77.1 µM and 61.3 µM | [5] 85.3 µM and 75.2 µM | [6] 77.5 µM and 46.3 µM | [8] 76.2 µM and 63 µM

CCCCCCOC(=O)CC
inactive: [1] | [2] | [4] | [6]

CCc1ccc(C=O)cc1
inactive: [1] | [2] | [3] | [4] | [7]

O=C1C(c2[nH]c3ccc(S(=O)(=O)O)cc3c2O)=Nc2ccc(S(=O)(=O)O)cc21
not listed: [7] | [9]
inactive: all other assays above

CCCCOCCOCCSC#N
not listed: [3] | [9]
inactive: all other assays above

C=C(C)C(=O)Nc1ccc(Cl)c(Cl)c1
inactive: [1] | [2] | [3] | [4] | [5] | [6] | [8]
active: [2] 60.6 µM | [4] 56.1 µM | [6] 74.7 µM | [8] 68 µM

NCCNCCN
not listed: [7] | [9]
inactive: all other assays above

C=CC(C)(CCC=C(C)C)OC=O (stereo not given)
inactive: [1] | [2] | [4] | [8]

CCCCCCCCCC=O
inactive: [1] | [2] | [3] | [4] | [8]

CC(=O)Nc1ccc(CC(=O)O)cc1
not listed: [9]
inactive: all other assays above

Cc1ccc(S)cc1
not listed: [5] | [8] | [9]
inactive: all other assays above

OC1OC[C@@H](O)[C@H](O)[C@H]1O (stereo not given in full)
not listed: [5] | [8] | [9]
inactive: all other assays above

CC(=O)[O][Al][O]C(C)=O
inactive: [9] | [5] | [7]

CCC(=O)OCc1ccccc1
not listed: [9]
inactive: all other assays above
